Compound activity from PubChem.
Compounds with a hit are over-represented: about 19% of the library has one in this group of screens.
TDP1 block: inhibitors of human tyrosyl-DNA phosphodiesterase TDP1 | recombinant TDP1, AlphaScreen DNA substrate cleavage | Potency, µM (series often up to 130 µM), for inactives: top-dose activity change, negative = inhibition, actives largely listed as inhibitors | 0.28% of 350,000 active; further: potency means the concentration at half of the fitted maximal effect; nearly all actives have a fitted effect of over 40% in size
Target sequence (Q9NUW8 whole entry, looked up): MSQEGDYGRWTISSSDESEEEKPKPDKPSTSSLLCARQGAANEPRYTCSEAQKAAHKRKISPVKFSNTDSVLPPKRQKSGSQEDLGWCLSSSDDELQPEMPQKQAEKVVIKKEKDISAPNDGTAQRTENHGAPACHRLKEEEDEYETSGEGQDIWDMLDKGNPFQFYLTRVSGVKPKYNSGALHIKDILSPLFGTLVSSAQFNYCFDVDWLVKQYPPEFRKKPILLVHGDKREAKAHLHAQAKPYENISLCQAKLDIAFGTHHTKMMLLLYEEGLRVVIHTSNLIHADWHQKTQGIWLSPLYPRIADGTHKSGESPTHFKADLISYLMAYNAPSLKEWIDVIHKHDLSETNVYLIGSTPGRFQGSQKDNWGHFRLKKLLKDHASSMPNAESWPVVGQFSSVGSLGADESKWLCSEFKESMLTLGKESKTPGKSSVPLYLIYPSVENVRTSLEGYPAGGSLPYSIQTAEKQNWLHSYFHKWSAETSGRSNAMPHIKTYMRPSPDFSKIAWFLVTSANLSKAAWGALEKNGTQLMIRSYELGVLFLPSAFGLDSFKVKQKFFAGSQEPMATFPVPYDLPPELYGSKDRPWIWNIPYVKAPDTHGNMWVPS
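Recombinant E. coli-expressed Tdp1 (1 nM) preincubated with compound 15 min at RT, then 5'-biotin/3'-phosphotyrosine-FITC DNA substrate (15 nM) added for 5 min. AlphaScreen beads (10 ug/ml) added, 10 min RT; tyrosine-FITC cleavage read as signal loss.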
DT40 TDP1 no CPT: qHTS for Inhibitors of human tyrosyl-DNA phosphodiesterase 1 (TDP1): qHTS in cells in absence of CPT; DT40 Tdp1-/- hTDP1 cells, no CPT, ATP luminescence, 48 h; Potency, µM (titrated, usually from 46.2 µM), inactives show at the highest dose activity change, negative = growth inhibition, hits mostly inhibitors; 15% of 420,000 active; further: potency means the concentration at half of the fitted maximal effect; nearly all actives have a fitted effect of over 55% in size
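Camptothecin absent (DMSO only). Human TDP1-complemented DT40 knockout cells, 400 cells/well, 37 °C for minimum 48 hr; ATP measured via CellTiter-Glo, 30 min dark incubation, luminescence.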
Giardia killer: kills Giardia lamblia; Giardia lamblia trophozoite viability; activity change, % at 7.66 µM, hits read low; 0.15% of 340,000 active; AID 540267; in the data active means activity change below about -80%; inconclusive means between about -30% and that limit;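 further: parasites exposed to compound for two days anaerobically before the ATP read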
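Giardia lamblia trophozoites (100 cells/well) were incubated with compounds for 48 h at 37 deg C under anaerobic conditions. Viability was read as ATP content by one-step luminescence after 15-30 min at room temperature.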
IL-1B inflam inh: inflammasome signaling inhibition, IL-1 beta readout. THP-1 LPS/ATP IL-1B secretion, AlphaLISA, 16 h; hits give low values. activity change, % at 57.5 µM. 4.7% of 360,000 active. AID 743279; in the data active means activity change below about -50%; inconclusive means mostly about -30% to -49%
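THP-1 cells pretreated 1 hr with compounds (up to 57.5 uM final), then stimulated with LPS (250 ng/mL final) plus ATP (1.25 mM final); secreted IL-1B measured by AlphaLISA after 16 hr, decreased signal indicating inhibition.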
ELG1 repair inh: inhibitors of ELG1-dependent DNA repair in HEK293T cells; Potency, µM (titrated, usually from 46.1 µM), for inactives: top-dose activity change, negative = inhibition, usual class: inhibitors; HEK293T ELG1-luciferase reporter, luminescence, 16 h; DNA damage induced by 5-fluorouridine; 2.3% of 330,000 active; AID 504467; further: potency means the concentration at half of the fitted maximal effect; nearly all actives have a fitted effect of over 55% in size
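DMSO vehicle served as the neutral condition. Each well held 2,000 cells given 5-fluorouridine plus compound; after 16 hr at 37 °C/5% CO2, ONE-Glo was added and luciferase measured 30 min later.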
TDP1 cell CPT: growth inhibition of DT40 Tdp1-/-;hTDP1 cells with camptothecin (screen for TDP1 inhibitors) | chicken DT40 Tdp1-/-;hTDP1 cells + 20 nM CPT, ATP luminescence, 48 h | 12% of 420,000 active | Potency, µM (titrated, usually from 46.2 µM), without a hit: top-dose activity change, negative = growth inhibition, usual class: inhibitors; further: potency means the concentration at half of the fitted maximal effect; nearly all actives have a fitted effect of over 55% in size
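Chicken DT40 Tdp1-/- cells stably complemented with human TDP1 were seeded at 400 cells/well in medium containing 20 nM camptothecin, exposed to pin-transferred compounds, and grown at 37 °C for at least 48 hr. Viability was read as ATP luminescence.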
ELG1 FLuc counter: luciferase inhibition in cell-free luciferin readout for ELG1 hits. shares compounds with ELG1 repair inh. cell-free firefly luciferase luminescence counter-screen, ViewLux. Potency, µM (top dose mostly 46.1 µM), for the others: at the highest dose activity change, negative = inhibition, usual class: inhibitors. 3% of 350 active; further: potency means the concentration at half of the fitted maximal effect
ELG1-Luc inh: human ELG1 repair inhibition, luciferase-tagged ELG1 confirmation; Potency, µM (top dose mostly 46.1 µM), without a hit: at the top dose activity change, negative = inhibition, hits mostly inhibitors; 68% of 670 active; HEK293T ELG1-luciferase levels, luminescence; cells co-treated with 5-fluorouridine; shares compounds with ELG1 repair inh; further: potency means the concentration at half of the fitted maximal effect; nearly all actives have a fitted effect of over 55% in size
ELG1-Luc MMS: inhibits ELG1-dependent repair under MMS stimulation in HEK293T cells; shares compounds with ELG1 repair inh; 53% of 670 active; HEK293T luciferase-tagged ELG1 level, MMS stimulated; Potency, µM (highest dose often 46.1 µM), for inactives: at the highest dose activity change, negative = inhibition, actives largely listed as inhibitors; AID 624249; further: potency means the concentration at half of the fitted maximal effect; nearly all actives have a fitted effect of over 60% in size
ELG1 5FU viab: confirmation of ELG1 repair inhibitors: viability with 5FU; shares compounds with ELG1 repair inh; AID 624250; Potency, µM (top dose mostly 46.1 µM), without a hit: at the top dose activity change, negative = viability loss, usual class: cytotoxic; cell viability with 5-FU, ELG1-dependent repair; 670 tested, under 10 active;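 further: ELG1-luc HEK293T cells cotreated with 5-fluorouridine at 10 µM final; potency means the concentration at half of the fitted maximal effect; viability measured 16 h after compound addition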
ELG1 MMS viab: confirmation of ELG1 repair inhibitors: viability with MMS; Cell viability with MMS, ELG1-dependent DNA repair; Potency, µM (doses to about 46.1 µM), for inactives: at the highest dose activity change, negative = viability loss, actives largely listed as cytotoxic; 33% of 670 active; shares compounds with ELG1 repair inh;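 further: ELG1-luc HEK293T cells co-treated with 10 µM MMS; potency means the concentration at half of the fitted maximal effect; viability read 16 h after compound addition; nearly all actives have a fitted effect of over 60% in size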
Cell viab unstim: unstimulated viability counter-screen for ELG1 repair hits. shares compounds with ELG1 repair inh. cell viability counter-screen, unstimulated, luminescence. AID 624252. 8% of 900 active. Potency, µM (doses to about 45.9 µM), without a hit: at the top dose activity change, negative = loss of viability, actives largely listed as cytotoxic;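 further: potency means the concentration at half of the fitted maximal effect; compound exposure lasted 16 hours before reading; nearly all actives have a fitted effect of over 55% in size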
FLuc enzyme: counter-screen for ELG1 repair inhibitors: firefly luciferase inhibition | shares compounds with ELG1 repair inh | purified firefly luciferase, luminescence counter-screen | Potency, µM (highest dose often 57.5 µM), without a hit: top-dose activity, negative = inhibition, hits mostly inhibitors | 10% of 350 active | AID 624253; further: potency means the concentration at half of the fitted maximal effect
An asterisk follows results filed as active; ? = inconclusive; . = no result given; [ ] = remark or other dose. Unless noted, the call rests on the fitted dose curve; in most records, active means well fitted curve in the direction sought with a large enough effect; inconclusive means small, poorly fitted or top-dose-only effect, or another doubt; inactive means no such curve, though single readings can be large; an effect the other way counts as inactive or inconclusive. On the % scale 0 is the no-effect control and ±100 the full control effect.

SMILES	TDP1 block	DT40 TDP1 no CPT	Giardia killer	IL-1B inflam inh	ELG1 repair inh	TDP1 cell CPT	ELG1 FLuc counter	ELG1-Luc inh	ELG1-Luc MMS	ELG1 5FU viab	ELG1 MMS viab	Cell viab unstim	FLuc enzyme
COc1ccc(C(CNc2nc(-c3cccnc3)nc3ccccc23)N(C)C)cc1 (stereo not given)	11.1%	?	-19.4	-82.2*	-24.8%	?	-2.1%	17.7µM*	?	?	0.3%	-9.5%	-6.9%
Cc1nn(-c2ccccc2)c2c1C(O)n1c(nc3ccccc31)S2 (stereo not given)	2.1%	15.8µM*	-7.2	-86.0*	2.59µM*	14.6µM*	.	15.8µM*	11.2µM*	?	25µM*	?	.
CCOC(=O)c1ccc(S(=O)(=O)N2CCN(C3CCCC3)CC2)cc1	-11.1%	?	-1.9	12.6	-14.7%	?	.	.	.	.	.	.	.
Cc1cc(S(=O)(=O)Nc2nc(CN3CCOCC3)nc3sc4c(c23)CCCC4)ccc1F	2.2%	?	4.5	33.8	0.6%	-1.0%	76.9%	0.1%	15.0%	-7.1%	-3.8%	-11.5%	-1.3%
CCOC(=O)C1=CCN(S(=O)(=O)c2ccc(F)cc2)C1c1cccc(Cl)c1 (stereo not given)	.	?	.	14.7	.	-20.4%	.	.	.	.	.	.	.
COc1ccc(/C=N/NC(=O)Nc2cccc3nsnc23)cc1OC	-3.1%	9.2µM*	-13.9	-15.2	2.59µM*	9.2µM*	.	2.81µM*	22.3µM*	?	?	?	.
COCCn1c(C)cc(C(=O)COC(=O)c2cccnc2SC)c1C	7.2%	16.4µM*	-21.8	6.9	?	?	118.4%	.	.	.	.	?	0.517µM*
CC(C)C(NC(=O)/C(=C/c1ccco1)NC(=O)c1ccc(Br)o1)C(=O)O (stereo not given)	.	-5.2%	10.2	6.6	13.7%	0.0%	.	.	.	.	.	.	.
O=C(CC1OC(=O)c2ccccc21)Nc1cc(Cl)ccc1N1CCOCC1 (stereo not given)	0.8%	?	-1.8	-0.1	4.11µM*	-25.3%	.	?	-1.4%	3.9%	1.6%	-7.4%	.
COc1ccc(CCCN2CCC(CN3C(=S)NC[C@@H]3Cc3ccccc3)CC2)cc1OC	.	-14.0%	-4.4	5.0	.	-0.7%	.	.	.	.	.	.	.
Cc1c(CC(=O)N2CCN(C(=O)C3COc4ccccc4O3)CC2)c(=O)oc2c(C)c(O)ccc12 (stereo not given)	-5.3%	?	-6.6	-8.4	0.58µM*	?	-14.3%	3.97µM*	?	?	-2.0%	?	-3.9%
CC(=O)c1cc(C(=O)Nc2cccc(C)c2)c2ccccn12	0.0%	?	.	.	.	?	.	.	.	.	.	.	.
Cc1ccc(NC(=S)N2CCCC(CO)C2)c(C)c1 (stereo not given)	.	-15.5%	0.4	5.8	0.0%	-1.7%	.	.	.	.	.	.	.
Fc1ccccc1CNc1ncnc2sccc12	-5.9%	8.2µM*	-5.8	-7.5	2.91µM*	4.11µM*	.	?	4.45µM*	-2.7%	3.15µM*	?	.
CC(C)(C)C(=O)Nc1cccc(-c2nnc(-c3cccc(NC(=O)C(C)(C)C)c3)o2)c1	3.3%[56.1 µM]	?	15.7	34.5	4.61µM*	?	.	7.91µM*	?	15.4%	-1.2%	?	.
O=C(NCCN1CCOCC1)c1cc(Sc2ccccc2Cl)nc2ccccc12	2.3%	.	.	.	1.9%	.	.	.	.	.	.	.	.
CC(=O)c1ccc(C(=O)NCc2nc(-c3ccccc3NC(=O)c3cc(C)oc3C)oc2C)cc1	.	-6.8%	.	.	.	-0.7%[9.04 µM]	.	.	.	.	.	.	.
CCc1cccc(NC(=O)C2CCCN(c3ncnc4c3nc3n4CCCCC3)C2)c1 (stereo not given)	0.3%	?	25.9	-54.4*	18.3µM*	?	-7.7%	14.1µM*	22.3µM*	1.1%	-6.3%	?	-5.9%
COc1ccc(CCNc2ncnc3sccc23)cc1OC	2.6%	0.291µM*	8.3	-7.7	0.291µM*	0.164µM*	11.6%	?	0.281µM*	-0.2%	0.397µM*	?	-9.6%
C=CC[C@@H](CC(=O)NCCO)C(=O)NC[C@H](OC(=O)[C@@H](CC=C)Cc1ccc(F)cc1)c1ccccc1	0.5%	11.6µM*	5.9	-14.8	3.26µM*	14.6µM*	.	?	14.1µM*	?	-19.6%	-14.4%	.
Cc1cccc2cc(CN(CCN3CCOCC3)C(=O)Nc3ccccc3F)c(=O)[nH]c12	-2.6%	?	9.7	-8.9	3.26µM*	-1.7%	.	3.97µM*	30.0%	?	4.2%	-12.4%	.
COc1ccc(OC)c(S(=O)(=O)N2CCC(c3nc4ccccc4[nH]3)CC2)c1	3.7%	?	-5.5	-10.5	-15.0%	?	.	.	.	.	.	.	.
Cn1c(=O)[nH]c(=O)c2c1nc(N1CCNCC1)n2Cc1ccccc1	.	-18.0%	5.5	13.4	0.9%	-22.3%	.	.	.	.	.	.	.
C/C(=N\NC(=O)COc1cc(C)cc(C)c1)c1cccc(NC(=O)C2CCC2)c1	4.1%	-18.8%	14.4	?	-23.4%	-17.4%	.	.	.	.	.	.	.
